Screening results deposited in PubChem by National Center for Advancing Translational Sciences (NCATS).
Hits are enriched below; roughly 2.4% of the tested compounds scored in any of these assays.
GLP1R ag: GLP-1 receptor (human) agonism; P43220; HEK293 GLP-1R CRE-luciferase, luminescence, 4-6 h; cells express a hypersensitive GLP-1R form; Potency, µM (series often up to 45.6 µM), inactives show at the highest dose activation, actives largely listed as activators; 380,000 compounds, 0.007% hits; AID 624172; also: potency is read from the fitted curve at half-maximal effect; % of control where 0% means no effect
GLP1R inv ag: GLP-1 receptor (human) inverse agonism; P43220; HEK293 GLP-1R CRE-luciferase, luminescence, 24 h; GLP-1R form is constitutively active; Potency, µM (doses to about 38.3 µM), without a hit: at the top dose activity change, negative = inhibition, most hits filed as inhibitors; 410,000 compounds, 1.6% hits; AID 624417; also: potency is read from the fitted curve at half-maximal effect; % is scaled to controls: 0 for no effect and ±100 for the full control effect; nearly all actives have a fitted effect of over 55% in size
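HEK293 cells stably co-expressing constitutively active GLP-1R and a cAMP-responsive luciferase reporter were seeded in DMEM with 10% Nu serum, given compounds after 12 h, and incubated 24 h at 37 deg C. Luminescence was then read.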
TRHR ag: activates the human TRH receptor | P34981 | activation, % at 2 µM | 360,000 compounds, 0.18% hits | TRHR cells, calcium flux fluo-8, FDSS agonist mode; in the data active = activation above about 30%; also: 0% is about no effect
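Read-out: compound-evoked intracellular calcium rise in TRHR cells, fluo-8 dye, kinetic FDSS fluorescence at 1 s/cycle following a 10-cycle baseline. Cells cultured overnight before dye loading (30 min–1.5 h, RT).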
TRHR PAM: allosteric enhancers of human TRH receptor; P34981; TRHR cells, fluo-8 calcium fluorescence, EC20 TRH enhancement; enhancement, % at 2 µM; 360,000 compounds, 0.66% hits; AID 493056; in the data active = enhancement above about 30%; also: 0% is about no effect
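TRHR-expressing cells loaded with fluo-8 calcium dye were read kinetically (ex 480/em 530) during compound addition, then stimulated with an EC20 of TRH (10 nM final). Enhancement of the Gq-mediated intracellular calcium response was scored.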
PTHR1 ag: activates the human parathyroid hormone receptor PTHR1; Q03431; HEK293 GP2 PTHR1 cells, GloSensor cAMP luminescence, 1 h; Potency, µM (highest dose often 115 µM), for inactives: at the highest dose activation, usual class: activators; 410,000 compounds, 0.075% hits; also: potency is read from the fitted curve at half-maximal effect; nearly all actives have a fitted effect of over 55% in size
Target sequence (Q03431 whole entry, looked up): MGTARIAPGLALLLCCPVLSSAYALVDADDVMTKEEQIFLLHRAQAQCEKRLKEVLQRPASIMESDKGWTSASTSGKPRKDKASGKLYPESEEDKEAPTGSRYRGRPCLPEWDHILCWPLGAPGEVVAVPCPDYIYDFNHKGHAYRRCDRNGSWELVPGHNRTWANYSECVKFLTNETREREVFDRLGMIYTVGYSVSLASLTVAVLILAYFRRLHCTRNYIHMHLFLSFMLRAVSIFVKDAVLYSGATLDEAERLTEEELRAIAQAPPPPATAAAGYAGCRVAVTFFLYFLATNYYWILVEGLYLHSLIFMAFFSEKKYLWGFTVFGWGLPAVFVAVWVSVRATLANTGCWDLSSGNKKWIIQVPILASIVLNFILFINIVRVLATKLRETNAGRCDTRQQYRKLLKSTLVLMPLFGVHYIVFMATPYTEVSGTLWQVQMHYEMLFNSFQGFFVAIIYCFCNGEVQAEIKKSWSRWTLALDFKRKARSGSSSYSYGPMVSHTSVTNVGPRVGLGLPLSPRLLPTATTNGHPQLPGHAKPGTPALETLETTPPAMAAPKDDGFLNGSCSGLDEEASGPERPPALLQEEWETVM
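HEK-293-derived GP2 cells expressing PTHR1 and a GloSensor cAMP reporter, 3,000/well, plated overnight, given luciferin plus IBMX (each 0.5 mM as added) for 1 h at 37 °C, then compound for 1 h at 37 °C. Luminescence was read after 15 min at room temperature.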
HEK293 tox: cytotoxic in the GLP-1 receptor inverse agonist counter-screen. 410,000 compounds, 0.13% hits. HEK293 cAMP-luciferase reporter cells, luminescence, 24 h. Potency, µM (titrated, usually from 38.3 µM), inactives show at the top dose activity change, negative = inhibition, actives largely listed as inhibitors;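 also: loss of luciferase light is scored as toxicity; potency is read from the fitted curve at half-maximal effect; % is scaled to controls: 0 for no effect and ±100 for the full control effect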
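Cells in DMEM/10% Nu serum/1% pen-strep, 1536-well format. Pre-incubated 12 h, dosed with 23 nL compound, incubated a further 24 h. Luciferase detection, 12 min at room temp, luminescence.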
An asterisk follows results filed as active; ! = not confirmed by another sample; [ ] = remark or other dose. Unless noted, calls follow the shape of the dose curve; as a rule, active = well fitted curve in the direction sought with a large enough effect; inconclusive = small, poorly fitted or top-dose-only effect, or another doubt; inactive = no such curve, though single readings can be large; an effect the other way counts as inactive or inconclusive.

Screening COc1ccc(-c2sc(NC(C)=O)nc2-c2ccccc2)cc1 returned GLP1R ag -4%, GLP1R inv ag inconclusive, TRHR ag 0, TRHR PAM -1, PTHR1 ag inactive and HEK293 tox 48%.
`COc1ccccc1Cc1c(C2CCCCC2)nc2ccc(C)cn12` gave GLP1R ag -6%, GLP1R inv ag inconclusive, PTHR1 ag -6% and HEK293 tox inconclusive.
CN1C(=O)/C(=C/c2ccc(OCc3ccc(F)cc3)cc2)N(C)C1=S was read as GLP1R ag 10%, GLP1R inv ag 10%, TRHR ag 0, TRHR PAM -1, PTHR1 ag -2% and HEK293 tox -4%.
`CC(C)(O)CN(C(=O)c1ccc([N+](=O)[O-])cc1)C1CCCC1` gave GLP1R ag 0%, GLP1R inv ag -8%, PTHR1 ag 3% and HEK293 tox -5%.
Screening Cc1ccnc(NC(=O)c2c(C)oc3ncn(CC(C)C)c(=O)c23)c1 returned GLP1R inv ag 27%, TRHR ag 0, TRHR PAM -9, PTHR1 ag -13% and HEK293 tox -18%.
COc1ccc(NC(=O)C2CCCN(S(=O)(=O)c3ccc4[nH]c(=O)ccc4c3)C2)cc1OC (configuration not stated) was read as GLP1R ag -4%, GLP1R inv ag 3%, TRHR ag 0, TRHR PAM 39*!, PTHR1 ag -3% and HEK293 tox -2%.
For Cc1cc(C)cc(N(CC(=O)NCC2CCCO2)C(=O)CCC(=O)Nc2cc(C)on2)c1 (configuration not stated) the results were GLP1R ag 7%, GLP1R inv ag 0%, TRHR ag 0, TRHR PAM -7, PTHR1 ag inactive and HEK293 tox 18%.
CC1CC(C)CN(c2ncnc3c2cnn3Cc2ccc(Cl)cc2)C1 (configuration not stated) was read as GLP1R ag -6%, GLP1R inv ag 2µM*, TRHR ag 0, TRHR PAM 6, PTHR1 ag inactive and HEK293 tox 0%.
For CC(C)(C)N1C(=O)[C@H]2[C@@H](c3ccc(Br)cc3)N3C(=O)N(c4ccc(Br)cc4)C(=O)[C@@]3(Cc3ccccc3)[C@H]2C1=O the results were GLP1R ag -6%, GLP1R inv ag 11µM*, TRHR ag 1, TRHR PAM 1, PTHR1 ag -22% and HEK293 tox -5%.
`CCC(C)n1c(SCc2ccccc2)nc2ccsc2c1=O` (configuration not stated) gave GLP1R ag 1%, GLP1R inv ag 7.9µM*, TRHR ag 0, TRHR PAM -3, PTHR1 ag inactive and HEK293 tox 11%.
For CN(C)S(=O)(=O)c1ccc(NC(=O)CN2C(=O)NC3(CCCC3)C2=O)cc1 the results were GLP1R ag 5%, GLP1R inv ag -6%, TRHR ag 1, TRHR PAM 36*, PTHR1 ag -1% and HEK293 tox 0%.
Screening O=C(C(Cc1ccccc1)N1C(=O)c2ccccc2C1=O)N1c2ccccc2CCc2ccccc21 (configuration not stated) returned GLP1R ag -1%, GLP1R inv ag 13µM*, TRHR ag 1, TRHR PAM -10, PTHR1 ag inactive and HEK293 tox 6%.
For CCOC(=O)C1=C(N)Oc2ccc3ccccc3c2C1c1ccc(O)cc1 (configuration not stated) the results were GLP1R ag -1%, GLP1R inv ag inconclusive, TRHR ag -1, TRHR PAM -1, PTHR1 ag -21% and HEK293 tox 15%.
Screening O=C(O)[C@H](Cc1ccccc1)NC(=O)C(c1ccccc1)(c1ccccc1)c1ccccc1 returned GLP1R ag -4%, GLP1R inv ag 10µM*, TRHR ag 0, TRHR PAM -7, PTHR1 ag -7% and HEK293 tox 0%.
O=C(NCC(O)c1ccc([N+](=O)[O-])cc1)C(c1ccccc1)c1ccccc1 (configuration not stated) was read as GLP1R ag 15%, GLP1R inv ag inconclusive, TRHR ag -1, TRHR PAM -6, PTHR1 ag -19% and HEK293 tox -7%.
For Cn1c(=O)c(C(=O)NNC(=O)c2cccc(Cl)c2)c(O)c2ccccc21 the results were GLP1R ag 0%, GLP1R inv ag inconclusive, TRHR ag 0, TRHR PAM -1, PTHR1 ag -26% and HEK293 tox -5%.
Screening CN(C)c1ccc(-c2nc3ccccc3c(=O)[nH]2)cc1 returned GLP1R ag -9%, GLP1R inv ag 8.9µM*, TRHR ag 1, TRHR PAM 5, PTHR1 ag -25% and HEK293 tox 8%.
Screening COc1ccc(/C=C/c2ccc3c(Br)ccc(O)c3n2)cc1 returned GLP1R ag 8%, GLP1R inv ag 0%, TRHR ag 1, TRHR PAM 0, PTHR1 ag -18% and HEK293 tox -3%.
For C/C(Cl)=C\Cn1c(O)c(N=NC(N)=S)c2ccccc21 the results were GLP1R ag inconclusive, GLP1R inv ag inconclusive, TRHR ag -2, TRHR PAM -8, PTHR1 ag -7% and HEK293 tox 1.6µM*.
Screening CCc1ccc2nc(NC(=O)C3CSC4(C)CCC(=O)N34)sc2c1 (configuration not stated) returned GLP1R ag 12%, GLP1R inv ag 5.6µM*, TRHR ag 0, TRHR PAM 11, PTHR1 ag inactive and HEK293 tox -17%.
For COc1ccc(Cl)cc1NC(=O)CN(C)C(=O)c1cc2c(s1)CCCC2 the results were GLP1R ag 3%, GLP1R inv ag 5µM*, TRHR ag 0, TRHR PAM 2, PTHR1 ag -28% and HEK293 tox inconclusive.
For O=C(NCC(c1ccco1)N1CCc2ccccc21)c1ccc([N+](=O)[O-])cc1 (configuration not stated) the results were GLP1R ag -9%, GLP1R inv ag inconclusive, TRHR ag 0, TRHR PAM -4, PTHR1 ag -21% and HEK293 tox -5%.
CC(Oc1cccc(Cl)c1)C(=O)Nc1cc(S(=O)(=O)N2CCOCC2)ccc1N1CCCCC1 (configuration not stated) was read as GLP1R ag 17%, GLP1R inv ag 10µM*, TRHR ag 0, TRHR PAM 21, PTHR1 ag inactive and HEK293 tox 0%.
`O=C(/C=C/c1ccc([N+](=O)[O-])cc1)NCCc1ccc(F)cc1` gave GLP1R ag 3%, GLP1R inv ag inconclusive, TRHR ag 0, TRHR PAM 2, PTHR1 ag -17% and HEK293 tox -1%.
CC1CCN(CCCCOc2ccc([N+](=O)[O-])cc2)CC1 was read as GLP1R ag -1%, GLP1R inv ag -17%, TRHR ag 1, TRHR PAM 8, PTHR1 ag inactive and HEK293 tox -1%.
`O=C(CCCOc1ccccc1)N1CCN(c2ccccn2)CC1` gave GLP1R ag -6%, GLP1R inv ag 10µM*, TRHR ag 0, TRHR PAM -1, PTHR1 ag -34%[57.5 µM] and HEK293 tox -11%.
Cc1ccsc1-c1cc2nc(NCCOc3ccccc3Cl)n(C)c(=O)c2s1 was read as GLP1R ag -5%, GLP1R inv ag 21%, PTHR1 ag inactive and HEK293 tox 5%.
